The source made the active and inactive calls. Unless noted, how the calls were made is not given here.

The nature of test [1]: anti-His antibody binders, primary screen, artefact control for SMM control protein annotation, biochemical, small-molecule microarray, 635 nm fluorescence (AID 1128).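 Further: score merges feature fluorescence with signal-to-noise for each printed compound spot.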 The settings on record: anti-His Alexa647 antibody binding, higher = more signal.
Test [2] concerns Human papillomavirus type 1a E7 protein (residues 1-88). In words: HPV1a E7 small-molecule binders, primary screen, biochemical, small-molecule microarray, residues 1-88, 635 nm (AID 1129). The conditions noted are these: small-molecule microarray binding, fluorescence 635 nm; higher = more signal.
Test [3] concerns the target Focal adhesion kinase 1 (Homo sapiens) (UniProt Q05397). In words: small-molecule microarray binders of FAK, primary screen, biochemical, 635/667 nm fluorescence, BSA, DTT (AID 1130).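 Further: composite of spot emission at 667 nm and signal to noise over triplicate slides.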 The settings on record: PTK2 binding, 635 nm fluorescence, higher = more signal.
In test [4] the test system is Fibrinogen (Alexa647-labelled). In words: fibrinogen binders on compound microarrays, profiling panel, artefact control for SMM control-protein annotation, biochemical, small-molecule microarray, 635/667 nm fluorescence (AID 1131).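 Further: z-score merges 667 nm fluorescence with per-spot signal-to-noise over triplicate slides.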 The conditions noted are these: fibrinogen-A647 binding fluorescence, higher = more signal.
Test [5] has as its target Follistatin (Homo sapiens) (UniProt P19883). In words: follistatin binders on small-molecule microarrays, primary screen, biochemical, small-molecule microarray, 635/667 nm fluorescence (AID 1132). The conditions noted are these: FST binding, 635 nm fluorescence, higher = more signal.
Test [6] has as its target Fibroblast growth factor 2 (Homo sapiens) (UniProt P09038). In words: FGF2 binders on small-molecule microarrays, primary screen, biochemical, small-molecule microarray, 635/667 nm fluorescence (AID 1133). The settings on record: small-molecule microarray binding, FGF2, fluorescence 635/667; higher = more signal.
Test [7] can be described thus: mitochondrial membrane potential change in A549 cells, profiling panel, cell-based, JC-1 fluorescence, basal, 24 h, 100 nL (AID 1138).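 Further: A549 lung adenocarcinoma cells under basal conditions with no added stimulus; test concentration not given here.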 The conditions noted are these: higher = more signal.
The test system of test [8] is Lefty1. In words: Lefty1 binders on small-molecule microarrays, primary screen, biochemical, small-molecule microarray, 635/667 nm fluorescence (AID 1139). The conditions noted are these: small-molecule microarray binding, fluorescence 635/667; higher = more signal.
Test [9] concerns wheat germ agglutinin (Triticum aestivum), Alexa647-labelled. In words: wheat germ agglutinin binders on compound microarrays, profiling panel, artefact control for SMM control-protein annotation, biochemical, small-molecule microarray, 635/667 nm fluorescence (AID 1140).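 Further: score merges 667 nm feature emission with signal to noise over triplicate slides.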 The settings on record: WGA-A647 binding, 635 nm fluorescence, higher = more signal.
Test [10] concerns the target Luciferin 4-monooxygenase (Photinus pyralis) (UniProt P08659). In words: firefly luciferase enzyme inhibitors, primary screen, biochemical, luminescence, purified enzyme, 2006 set (AID 1141).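 Further: cell-free assay with purified firefly luciferase at 100 ng per well in PBS; test concentration not given here.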 The conditions noted are these: SteadyGlo luminescence, 30 min, higher = more signal, called active from +8 up or from −8 down.
The test system of test [11] is Wnt5a (protein binding on small-molecule microarray). In words: Wnt5a binders on small-molecule microarray, primary screen, biophysical, 635/667 nm fluorescence (AID 1142).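 Further: fluorescence read at 667 nm with signal to noise per printed feature.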 The settings on record: 635 nm fluorescence, higher = more signal.
Test [12] can be described thus: cell viability in Huh7 cells, primary screen, cytotoxicity control for HCV replication inhibitor project, CellTiter-Glo luminescence, basal, 48 h (AID 1143).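 Further: Huh7 hepatoma cells carrying a hepatitis C replication reporter with no stimulus; test concentration not given here.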 The conditions noted are these: Huh7 HCV replicon, higher = more signal, called active from +8 up or from −8 down. On the technique in general: Cellular ATP, detected with luciferase, serves as a proxy for viable cell number.

A short description of test [13]: P. aeruginosa biofilm formation inhibitors, primary screen, PAO1 strain, BacTiter-Glo luminescence, LB-PBS (AID 1144). The conditions noted are these: 12 h, higher = more signal.
Test [14] is described as follows: CREB reporter modulators without forskolin, primary screen, cell-based, PC12, CRE-LacZ reporter, unstimulated (AID 1145). The conditions noted are these: no forskolin, luminescence, 4.5 h, higher = more signal, called active from +8 up or from −8 down.
Test [15] is described as follows: CREB reporter modulators under forskolin, primary screen, cell-based, PC12, CRE-LacZ reporter, forskolin-stimulated (AID 1146).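 Further: PC12 cells with 6xCRE LacZ reporter stimulated by forskolin 10 µM; beta-galactosidase reporter signal reflecting CREB driven transcription.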 The settings on record: luminescence, 4.5 h, higher = more signal, called active from +8 up or from −8 down.
The target of test [16] is Streptavidin (Streptomyces avidinii) (UniProt P22629). In words: streptavidin binders on small-molecule microarray, primary screen, artefact control for SMM compound annotation, biophysical, 635/667 nm fluorescence (AID 1147).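 Further: signal reflects streptavidin binding to arrayed compounds as a control protein.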 The conditions noted are these: streptavidin binding, higher = more signal.
Chain of Streptavidin (Streptomyces avidinii) (P22629 whole entry, looked up): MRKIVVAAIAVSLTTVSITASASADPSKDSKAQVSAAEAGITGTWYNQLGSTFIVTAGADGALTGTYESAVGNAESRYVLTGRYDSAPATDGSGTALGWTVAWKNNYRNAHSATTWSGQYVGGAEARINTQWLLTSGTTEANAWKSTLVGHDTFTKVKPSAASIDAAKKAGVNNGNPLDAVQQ
A short description of test [17]: small-molecule binders of probe aInhba, primary screen, biochemical, small-molecule microarray, 635/667 nm fluorescence (AID 1148).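 Further: score merges 667nm spot fluorescence with signal-to-noise for antibody binding to printed compounds.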 The settings on record: higher = more signal.
The target of test [18] is Torsin-1A (Homo sapiens) (UniProt O14656). In words: torsin A binders from cell lysate, primary screen, small-molecule microarray, wild-type, 635/667 nm (AID 1149). The settings on record: COS7 hTOR1A-WT lysate, 635 nm fluorescence, higher = more signal.
Chain of Torsin-1A (Homo sapiens) (O14656 whole entry, looked up): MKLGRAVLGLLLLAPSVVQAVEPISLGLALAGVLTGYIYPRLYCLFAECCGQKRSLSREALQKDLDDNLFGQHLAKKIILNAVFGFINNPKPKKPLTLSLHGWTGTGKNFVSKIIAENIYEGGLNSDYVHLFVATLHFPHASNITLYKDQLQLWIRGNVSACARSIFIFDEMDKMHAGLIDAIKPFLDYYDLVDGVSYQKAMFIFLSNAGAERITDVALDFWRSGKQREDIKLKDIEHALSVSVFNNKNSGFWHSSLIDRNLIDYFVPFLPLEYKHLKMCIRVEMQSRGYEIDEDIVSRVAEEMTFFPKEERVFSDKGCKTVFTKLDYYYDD
Test [19] has the same target. In words: small-molecule binders of mutant TOR1A in lysate, primary screen, cell lysate, small-molecule microarray, COS7 lysate, 635/667 nm fluorescence (AID 1150).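 Further: score pools 667 nm emission and signal to noise measuring lysate protein binding.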 The conditions noted are these: COS7 hTOR1A mutant lysate, 635 nm fluorescence, higher = more signal.
Test [20] concerns Sonic hedgehog protein (Shh). In words: small-molecule binders of Shh protein, primary screen, biochemical, small-molecule microarray, 635/667 nm fluorescence (AID 1151).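 Further: Shh protein binding to compounds spotted on small-molecule microarray slides; score combines spot fluorescence intensity with signal-to-noise across triplicate slides.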 The conditions noted are these: small-molecule microarray binding, 635 nm fluorescence; higher = more signal.

Chain of Follistatin (Homo sapiens) (P19883 whole entry, looked up): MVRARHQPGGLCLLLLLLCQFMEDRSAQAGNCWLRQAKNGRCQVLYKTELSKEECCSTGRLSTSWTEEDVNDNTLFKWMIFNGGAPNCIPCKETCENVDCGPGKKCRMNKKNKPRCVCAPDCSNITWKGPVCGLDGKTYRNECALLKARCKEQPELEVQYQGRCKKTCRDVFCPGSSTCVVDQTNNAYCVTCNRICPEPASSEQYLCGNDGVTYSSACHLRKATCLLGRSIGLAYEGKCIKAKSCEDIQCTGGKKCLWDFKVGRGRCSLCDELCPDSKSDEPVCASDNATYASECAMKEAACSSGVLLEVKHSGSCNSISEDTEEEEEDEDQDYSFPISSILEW
Chain of Focal adhesion kinase 1 (Homo sapiens) (Q05397 whole entry, looked up): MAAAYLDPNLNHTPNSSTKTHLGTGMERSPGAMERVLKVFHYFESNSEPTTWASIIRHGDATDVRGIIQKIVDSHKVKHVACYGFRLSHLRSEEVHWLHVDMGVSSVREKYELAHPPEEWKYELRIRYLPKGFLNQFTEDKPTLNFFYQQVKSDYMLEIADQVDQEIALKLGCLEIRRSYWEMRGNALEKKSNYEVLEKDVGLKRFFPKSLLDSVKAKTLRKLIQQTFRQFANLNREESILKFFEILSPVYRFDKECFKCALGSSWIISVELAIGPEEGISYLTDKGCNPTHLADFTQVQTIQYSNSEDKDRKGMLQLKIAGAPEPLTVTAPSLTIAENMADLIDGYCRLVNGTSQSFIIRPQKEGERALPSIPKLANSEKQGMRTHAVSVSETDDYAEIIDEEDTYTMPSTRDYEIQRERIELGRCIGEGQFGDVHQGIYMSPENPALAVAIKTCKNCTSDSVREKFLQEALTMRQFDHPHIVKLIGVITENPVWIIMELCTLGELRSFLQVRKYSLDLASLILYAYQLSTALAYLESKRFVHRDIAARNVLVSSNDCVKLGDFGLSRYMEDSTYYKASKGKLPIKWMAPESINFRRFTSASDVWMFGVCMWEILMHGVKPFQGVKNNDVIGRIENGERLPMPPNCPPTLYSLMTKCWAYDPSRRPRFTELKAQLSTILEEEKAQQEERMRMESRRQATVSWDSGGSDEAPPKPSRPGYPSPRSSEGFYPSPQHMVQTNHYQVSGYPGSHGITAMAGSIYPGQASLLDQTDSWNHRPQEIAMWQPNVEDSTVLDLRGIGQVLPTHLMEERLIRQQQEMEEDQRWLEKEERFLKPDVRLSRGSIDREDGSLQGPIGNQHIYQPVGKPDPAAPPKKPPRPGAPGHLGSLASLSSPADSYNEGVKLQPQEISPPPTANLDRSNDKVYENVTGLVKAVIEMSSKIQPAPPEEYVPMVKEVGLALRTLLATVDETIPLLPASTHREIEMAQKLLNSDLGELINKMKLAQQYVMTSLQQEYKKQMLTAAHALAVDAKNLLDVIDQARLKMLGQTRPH
Chain of Fibroblast growth factor 2 (Homo sapiens) (P09038 whole entry, looked up): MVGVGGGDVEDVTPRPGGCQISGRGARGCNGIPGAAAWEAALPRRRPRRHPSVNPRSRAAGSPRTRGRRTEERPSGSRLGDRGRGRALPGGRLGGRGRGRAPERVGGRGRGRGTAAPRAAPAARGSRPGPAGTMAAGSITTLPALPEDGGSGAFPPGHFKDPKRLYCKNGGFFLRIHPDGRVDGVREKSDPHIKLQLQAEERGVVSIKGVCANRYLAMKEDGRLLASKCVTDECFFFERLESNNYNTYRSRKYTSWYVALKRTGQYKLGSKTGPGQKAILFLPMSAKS
Chain of Luciferin 4-monooxygenase (Photinus pyralis) (P08659 whole entry, looked up): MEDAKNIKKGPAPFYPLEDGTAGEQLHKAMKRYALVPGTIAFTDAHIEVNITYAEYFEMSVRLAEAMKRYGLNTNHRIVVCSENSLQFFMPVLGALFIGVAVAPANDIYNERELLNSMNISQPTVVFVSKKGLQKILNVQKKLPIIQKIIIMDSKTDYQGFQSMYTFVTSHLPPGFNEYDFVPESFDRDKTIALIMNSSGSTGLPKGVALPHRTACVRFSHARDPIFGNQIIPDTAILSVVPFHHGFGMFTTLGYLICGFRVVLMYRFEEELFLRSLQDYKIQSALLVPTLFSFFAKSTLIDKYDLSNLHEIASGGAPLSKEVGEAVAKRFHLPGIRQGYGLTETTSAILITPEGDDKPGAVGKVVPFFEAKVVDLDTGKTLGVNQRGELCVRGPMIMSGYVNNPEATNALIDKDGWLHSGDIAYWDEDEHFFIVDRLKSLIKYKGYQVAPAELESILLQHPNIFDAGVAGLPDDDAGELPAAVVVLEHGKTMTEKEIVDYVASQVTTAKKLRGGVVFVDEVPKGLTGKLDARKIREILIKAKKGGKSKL

Consider `CN1C(=O)C2C(C1=O)C1C=C(c3ccc(CO)cc3)C2C(c2cccs2)N1C` (stereo not given), for which the composite z-score in test [1] was 0.495; in [2], 0.157; in test [3], 0.0955; in test [4] it was 0.783; in test [5], -0.0613; in test [6] it was -0.25. Also, the composite z-score in [8] is -0.295; in test [9], 0.742; in [11] it was -0.192; in test [16] it was 1.56; in test [17], -0.0523; in test [18], 0.233. The results for the composite z-score in [19] and in test [20] were 0.221 and 0.237, respectively. For the same compound, the z-score in test [7] is -0.0324; in [10], -0.836 (inactive); in test [12] it was -1.04 (inactive); in test [13] it was 2.04 (inactive); in [14], 1.98 (inactive); in [15], -0.999 (inactive).

Turning to `NC(=O)[C@@]1(CCS(=O)(=O)c2ccccc2)COC(c2ccc(OCCCO)cc2)=N1`, the composite z-score in test [1] was 0.329; in test [2], -0.201; in test [3], -0.0683; in test [4], 0.294; in test [5], 0.112; in test [6], -0.0653. The composite z-score was -0.643 in test [8]; 1.05 in test [9]; 0.375 in test [11]; 0.447 in [16]; -0.0044 in test [17]; -0.0756 in test [18]. Also, the composite z-score in test [19] is 0.324; in [20], -0.463. Further, the z-score in [7] is -0.492; in [10], -0.188 (inactive); in [12], -1.5 (inactive); in [13], 1.59 (inactive); in test [14] it was 0.148 (inactive); in [15], -1.35 (inactive).

In the case of `CC(C)[C@@H](C(=O)O)n1cc(-c2ccccc2)nn1`, the composite z-score amounted to 0.808 in [1]; 1.14 in test [2]; 0.866 in test [3]; 0.924 in test [4]; 0.098 in test [5]; 0.112 in test [6]. Besides, the composite z-score in [8] is -0.0617; in test [9] it was 1.15; in test [11], 0.0953; in test [16] it was 1.23; in [17], 0.019; in [18] it was 0.466. Also, the results for the composite z-score in test [19] and in test [20] were 1.16 and 0.128, respectively. Also, the z-score in [7] is -0.138; in test [10], 0.131 (inactive); in test [12] it was 0.0466 (inactive); in test [13] it was 0.69 (inactive); in test [14], 0.251 (inactive); in test [15] it was 0.0824 (inactive).

For the compound `COC(=O)[C@@]1(Cc2ccccc2)[C@@H]2[C@@H](CC(=O)[C@H]2CC(=O)C(=O)N(C)C)CN1C(=O)c1ccccc1`, the composite z-score in [1] is 1.33; in test [2], 0.577; in test [3], 0.434; in test [4] it was 0.601; in [5], -0.155; in [6] it was -0.112. Also, the composite z-score in test [8] was -0.575; in test [9], 0.0553; in test [11], -0.087; in test [16], 0.315; in [17], -0.0963; in test [18], -0.115. The composite z-score is 0.417 in test [19] and -0.829 in [20]. The z-score in test [7] is 1.19; in test [10] it was 0.558 (inactive); in [12], -0.0162 (inactive); in test [13], -0.621 (inactive); in test [14], 0.201 (inactive); in test [15] it was 0.983 (inactive).

Take `C=CCC(OC(C)=O)[C@@H]1[C@@H](N(Cc2cc3ccccc3o2)C(=O)Cc2ccc(OC)cc2)c2cc(OCCCO)ccc2N1C(=O)Cc1ccc(OC)cc1` (stereo not given in full): the composite z-score in [1] was 0.69; in test [2], -0.406; in [3], 0.517; in test [4] it was 0.712; in test [5], 0.726; in test [6] it was 0.171. In addition, the composite z-score was -0.0035 in [8]; 0.67 in test [9]; -0.0737 in [11]; -0.213 in test [16]; 0.168 in [17]; 0.29 in [18]. The composite z-score in test [19] amounted to 0.34; in test [20] it was 0.551. Further, the z-score was -0.411 in test [7]; 0.244 (inactive) in test [10]; -1.17 (inactive) in test [12]; 0.0258 (inactive) in [13]; 0.469 (inactive) in test [14]; -0.0385 (inactive) in [15].
